{
  "source": "PubChem BioAssay AID743287",
  "about": "(Broad Institute, 2014)",
  "note": "Where “and” joins values, the source holds several entries; their conditions need not be identical. Identical values can stand only once. The whole screen tested about 370,000 compounds, of which about 2,300 (0.62%) were called active.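 How the source made its calls: active means lowest replicate activation of at least 40%, so every replicate reaches that level; inactive means the rest.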 The sample as a whole holds a higher share of actives than the screen did.",
  "data": [
    {"assay": "primary screen for activators of insulin secretion dependent on glucose, INS-1E cells, GLuc reporter luminescence (AID 743287);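 further: 0% = median of neutral control wells and 100% = median of IBMX positive control wells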", "conditions": "INS-1E GLuc reporter insulin secretion, 2-3 h, at 16.6 µM, active compounds read high", "values": [
      {"smiles": "Cc1ccc(S(=O)(=O)N(C)C[C@@H]2Oc3ccc(NC(=O)C4CCCCC4)cc3CC(=O)N([C@@H](C)CO)C[C@H]2C)cc1", "activation": "-11.4% (inactive)"},
      {"smiles": "COc1ccc(CCNC(=O)CCc2ccccc2O)cc1OC", "activation": "55.3% (active)"},
      {"smiles": "CC1(C)OC(=O)C2=C(C[C@@H](C3CC3)O[C@H]2CCc2cccc(Cl)c2)O1", "activation": "-7.22% (inactive)"},
      {"smiles": "CCc1nc2c(OCCC3CCCCC3)cccn2c1N(C)C(=O)c1ccco1", "activation": "42% (active)"},
      {"smiles": "COC(=O)C1=C(C)N(C)C(=S)NC1c1cc(OC)ccc1OC", "note": "(stereo not drawn)", "activation": "-51% (inactive)"},
      {"smiles": "Cc1ccccc1C(=O)NC(=S)NC1CC1", "activation": "-11.6% (inactive)"},
      {"smiles": "C[C@@H]1CN(C)C(=O)c2cccc(N(C)C)c2O[C@H]1CN(C)S(C)(=O)=O", "activation": "23.8% (inactive)"},
      {"smiles": "COc1ccc(Cc2nnc(SCC(=O)Nc3ccc(C)c(C)c3)o2)cc1OC", "activation": "71.9% (active)"},
      {"smiles": "COc1ccc(Cl)cc1NC(=O)CN(C)CC(=O)Nc1ccc2c(c1)OCO2", "activation": "-15.8% (inactive)"},
      {"smiles": "CCc1n[nH]c(=S)n1/N=C/c1c[nH]c2ccc(Br)cc12", "activation": "6.23% (inactive)"},
      {"smiles": "Brc1ccccc1/C=N/Nc1nc2ccccc2o1", "activation": "46.6% (active)"},
      {"smiles": "COC(=O)N1Cc2ccnnc2CC1c1ccccc1Br", "note": "(stereo not drawn)", "activation": "5.66% (inactive)"},
      {"smiles": "CC=Cc1ccc2n(c1=O)C[C@H]1[C@H](CO)[C@@H](C(=O)NC3CCCC3)[C@@H]2N1C(=O)c1cnccn1", "note": "(mixture of isomers)", "activation": "3.54% (inactive)"},
      {"smiles": "OC(c1ccccc1)(c1ccccc1)C1CCN(CCCOc2ccc(-c3ccsc3)cc2)CC1", "activation": "83.7% (active)"},
      {"smiles": "O=C(COc1ccc(-c2ccccc2)cc1)NN=C1CCCC1", "activation": "11% (inactive)"},
      {"smiles": "CCOC(=O)C1(Cc2cccc(OC)c2)CCCN(C(=O)CCSC)C1", "note": "(stereo not drawn)", "activation": "51.6% (active)"},
      {"smiles": "Cc1cccc(-c2ccc(C3[C@H]4CNC[C@@H]3N4S(=O)(=O)c3ccccc3F)cc2)c1", "note": "(stereo partly drawn)", "activation": "-12.2% (inactive) and 1.38% (inactive)"},
      {"smiles": "O=C(Nc1ccc(S(=O)(=O)Nc2ncccn2)cc1)c1cncc(Br)c1", "activation": "1.33% (inactive)"},
      {"smiles": "O=C(C[C@H]1C=C[C@H](NC(=O)c2cccc(F)c2)[C@@H](CO)O1)NCc1ccc(Oc2ccccc2)cc1", "activation": "8.87% (inactive)"},
      {"smiles": "CCOc1ccc(C(C)NC(=O)CN2C(=O)NC3(CCCCC3)C2=O)cc1OCC", "note": "(stereo not drawn)", "activation": "5.62% (inactive)"},
      {"smiles": "O=C(c1ccc(F)cc1)N1CC(=O)N2[C@@H](CO)[C@@H](c3ccc(C#Cc4ccc(F)cc4)cc3)[C@@H]2C1", "activation": "-24.9% (inactive)"},
      {"smiles": "Cc1noc(C)c1NC(=O)N(C)C[C@@H]1OCCCC[C@@H](C)Oc2ccc(NC(=O)C3CCCCC3)cc2C(=O)N([C@@H](C)CO)C[C@H]1C", "activation": "-7.43% (inactive)"},
      {"smiles": "C[C@@H]1CN([C@H](C)CO)C(=O)c2cccc(NC(=O)Nc3ccc4c(c3)OCO4)c2O[C@H]1CN(C)C(=O)Nc1ccc(F)cc1", "activation": "-11.4% (inactive)"},
      {"smiles": "COc1ccc(NC(=O)N(C)C[C@@H]2Oc3ccc(NC(=O)Nc4ccccc4)cc3CC(=O)N([C@H](C)CO)C[C@@H]2C)cc1", "activation": "-8.36% (inactive)"},
      {"smiles": "O=C(Nc1ccccc1F)N[C@H]1C=C[C@H](CC(=O)N2CCCCC2)O[C@H]1CO", "activation": "-5.96% (inactive)"},
      {"smiles": "CC(=O)Nc1cc(-c2ccccc2F)cn2c(-c3cccc(C(F)(F)F)c3)cnc12", "activation": "2.99% (inactive)"},
      {"smiles": "COCc1cc(=O)n2[nH]c(C)c(-c3ccccc3)c2n1", "activation": "-1.45% (inactive)"},
      {"smiles": "Cc1cc(NCc2cccnc2)no1", "activation": "-3.31% (inactive)"},
      {"smiles": "COc1cccc(C(=O)OCc2cc(=O)oc3c(C)c(C)ccc23)c1OC", "activation": "8.16% (inactive)"},
      {"smiles": "COC(=O)c1c(C)oc(C)c1S(=O)(=O)NCc1ccc(Cl)cc1", "activation": "15.9% (inactive)"},
      {"smiles": "CCSc1ccccc1C(=O)Nc1ccc2c(c1)OCO2", "activation": "-1.24% (inactive)"},
      {"smiles": "O=C(CSc1nc2ccccc2c(=O)n1CCCO)NC1CC1", "activation": "4.63% (inactive)"},
      {"smiles": "C[C@H](CO)N1C[C@H](C)[C@@H](CN(C)C)Oc2ncc(-c3cccc(F)c3)cc2C1=O", "activation": "-1.15% (inactive)"},
      {"smiles": "Cc1ccc(COC(=O)CN2C(=O)NC3(CCCC3)C2=O)cc1", "activation": "6.93% (inactive)"},
      {"smiles": "COc1ccc(C(=O)N(C)Cc2ccc(OC)c(OC)c2OC)cc1S(=O)(=O)N1CCOCC1", "activation": "-3.04% (inactive)"},
      {"smiles": "Cc1ccc(C)c(NC(=O)NNC(=O)c2ccc3ccccc3c2O)c1", "activation": "-0.162% (inactive)"},
      {"smiles": "O=S(=O)(NCC[C@H]1CC[C@@H](NS(=O)(=O)c2cccc(Cl)c2)[C@@H](CO)O1)c1cccc(F)c1", "activation": "-5.04% (inactive)"},
      {"smiles": "Cn1ncc2c(N3CCCCC3)nc(NCCCO)nc21", "activation": "60.1% (active)"},
      {"smiles": "COc1ccc(CCNC(=O)CCn2c(=O)c3ccccc3n(CC(=O)NCC3CCCO3)c2=O)cc1OC", "note": "(stereo not drawn)", "activation": "55.9% (active)"},
      {"smiles": "Cc1ccc(-c2ccc3c(c2)O[C@@H](CN(C)C(=O)NC(C)C)[C@@H](C)CN([C@H](C)CO)S3(=O)=O)cc1", "activation": "4.12% (inactive)"},
      {"smiles": "COc1ccc2c3c([nH]c2c1)[C@@H](CO)N(C(=O)C1CC1)CC31CCN(C(=O)c2ccncc2)CC1", "activation": "1.51% (inactive)"},
      {"smiles": "O=C(CN1CCCCC1)Nc1ccccc1C(=O)NC1CC1", "activation": "22.4% (inactive)"},
      {"smiles": "Fc1c(F)c(C(F)(F)F)c(F)c(F)c1N1CCN(c2ccc3nnc(C(F)(F)F)n3n2)CC1", "activation": "57% (active)"},
      {"smiles": "Cc1nc2ccccn2c(=O)c1NC(=O)c1cccs1", "activation": "3.74% (inactive)"},
      {"smiles": "CC(C)NC(=O)N(C)C[C@H]1Oc2ccc(NS(C)(=O)=O)cc2C(=O)N(C)C[C@@H]1C", "activation": "-0.922% (inactive)"},
      {"smiles": "CCOc1ccc(CCNC(=O)COC(=O)C2CCN(S(=O)(=O)c3ccccc3)CC2)cc1OCC", "activation": "22% (inactive)"},
      {"smiles": "COc1ccc(NC(=O)N[C@H]2C=C[C@H](CC(=O)NCc3ccccn3)O[C@H]2CO)cc1", "activation": "15.4% (inactive)"},
      {"smiles": "O=C(c1ccccc1F)N1CC(=O)N2[C@H](CO)[C@H](c3ccc(-c4cccnc4)cc3)[C@H]2C1", "activation": "27.6% (inactive)"}
    ]}
  ]
}
